The text below walks through data of PubChem BioAssay.

By inhibition is commonly meant the change of the read-out against control, counted positive when it falls. By EC50 is commonly meant the concentration at which the effect is half-maximal. By pEC50 is commonly meant −log10 of the EC50, conventionally taken in molar units.

pEC50: −log10 of the molar value. Inconclusive results are not listed. For some of these results: Results with a measured potency or affinity are listed apart. The source made the active and inactive calls. Unless noted, how the calls were made is not given here.

Test [1] is described as follows: polyglutamine-triggered caspase-3 activation inhibitors, cell-based (AID 1583). Particulars: polyglutamine-induced caspase-3 activation, cell assay; stronger effect = higher value;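 tested at 10 µM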.
Test [2] can be described thus: suppressors of polyQ aggregation in yeast, 75Q-TubU reporter (AID 1593). Particulars: Yeast 75Q polyglutamine aggregation reporter.
Test [3] is described as follows: rescue of polyQ-huntingtin neuronal dysfunction in worms, whole organism, C. elegans mechanosensory neurons, N-terminal huntingtin (AID 1599). The settings on record: touch response, stronger effect = higher value.
Test [4] in a line: inhibitors of mitochondrial cytochrome c release, biochemical, purified mitochondria (AID 1603).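 Further: mouse liver mitochondria challenged with calcium chloride; signal normalized to the plate average as 100%.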 Particulars: stronger effect = lower value.
A short description of test [5]: inhibitors of polyQ protein aggregation (AID 1604). Particulars: polyglutamine-induced protein aggregation inhibition assay; stronger effect = higher value; tested at 2.5 µM.
The target of test [6] is ATP-dependent translocase ABCB1 (Homo sapiens) (UniProt P08183). As to the kind of experiment: MDR1 (ABCB1) efflux transporter inhibition, cell-based (AID 377; in the data active means fluorescence slope change above about 50%). Particulars: MDR1-expressing cells, fluorescent substrate accumulation slope; stronger effect = higher value; concentration not given here.
Test [7] is described as follows: protection of motor neurons from glutamate death, cell-based, TUNEL DNA degradation staining, MNGlu (AID 1594). Particulars: glutamate-induced death, at 1 µM, stronger effect = higher value.
Test [8] in a line: mitochondrial permeability transition inhibitors (AID 1580). Particulars: isolated mitochondria, permeability transition inhibition.
Test [9] is described as follows: inhibitors of polyQ aggregate elongation, biochemical, solid-phase synthetic aggregates, QA3 (AID 1585). Particulars: biotin-polyQ incorporation; EC50: measured here: elongation inhibition potency; inhibition: at 100 µM, stronger effect = higher value.
Test [10] has as its target Huntingtin (Homo sapiens) (UniProt P42858). Kind of test: inhibitors of mutant Htt aggregation in vitro, dose response, QA1 (AID 1584). Particulars: in vitro mutant huntingtin aggregation assay; confirmation test; at 10 µM; stronger effect = lower value.

Huntingtin (Homo sapiens), sequence (P42858 whole entry, looked up): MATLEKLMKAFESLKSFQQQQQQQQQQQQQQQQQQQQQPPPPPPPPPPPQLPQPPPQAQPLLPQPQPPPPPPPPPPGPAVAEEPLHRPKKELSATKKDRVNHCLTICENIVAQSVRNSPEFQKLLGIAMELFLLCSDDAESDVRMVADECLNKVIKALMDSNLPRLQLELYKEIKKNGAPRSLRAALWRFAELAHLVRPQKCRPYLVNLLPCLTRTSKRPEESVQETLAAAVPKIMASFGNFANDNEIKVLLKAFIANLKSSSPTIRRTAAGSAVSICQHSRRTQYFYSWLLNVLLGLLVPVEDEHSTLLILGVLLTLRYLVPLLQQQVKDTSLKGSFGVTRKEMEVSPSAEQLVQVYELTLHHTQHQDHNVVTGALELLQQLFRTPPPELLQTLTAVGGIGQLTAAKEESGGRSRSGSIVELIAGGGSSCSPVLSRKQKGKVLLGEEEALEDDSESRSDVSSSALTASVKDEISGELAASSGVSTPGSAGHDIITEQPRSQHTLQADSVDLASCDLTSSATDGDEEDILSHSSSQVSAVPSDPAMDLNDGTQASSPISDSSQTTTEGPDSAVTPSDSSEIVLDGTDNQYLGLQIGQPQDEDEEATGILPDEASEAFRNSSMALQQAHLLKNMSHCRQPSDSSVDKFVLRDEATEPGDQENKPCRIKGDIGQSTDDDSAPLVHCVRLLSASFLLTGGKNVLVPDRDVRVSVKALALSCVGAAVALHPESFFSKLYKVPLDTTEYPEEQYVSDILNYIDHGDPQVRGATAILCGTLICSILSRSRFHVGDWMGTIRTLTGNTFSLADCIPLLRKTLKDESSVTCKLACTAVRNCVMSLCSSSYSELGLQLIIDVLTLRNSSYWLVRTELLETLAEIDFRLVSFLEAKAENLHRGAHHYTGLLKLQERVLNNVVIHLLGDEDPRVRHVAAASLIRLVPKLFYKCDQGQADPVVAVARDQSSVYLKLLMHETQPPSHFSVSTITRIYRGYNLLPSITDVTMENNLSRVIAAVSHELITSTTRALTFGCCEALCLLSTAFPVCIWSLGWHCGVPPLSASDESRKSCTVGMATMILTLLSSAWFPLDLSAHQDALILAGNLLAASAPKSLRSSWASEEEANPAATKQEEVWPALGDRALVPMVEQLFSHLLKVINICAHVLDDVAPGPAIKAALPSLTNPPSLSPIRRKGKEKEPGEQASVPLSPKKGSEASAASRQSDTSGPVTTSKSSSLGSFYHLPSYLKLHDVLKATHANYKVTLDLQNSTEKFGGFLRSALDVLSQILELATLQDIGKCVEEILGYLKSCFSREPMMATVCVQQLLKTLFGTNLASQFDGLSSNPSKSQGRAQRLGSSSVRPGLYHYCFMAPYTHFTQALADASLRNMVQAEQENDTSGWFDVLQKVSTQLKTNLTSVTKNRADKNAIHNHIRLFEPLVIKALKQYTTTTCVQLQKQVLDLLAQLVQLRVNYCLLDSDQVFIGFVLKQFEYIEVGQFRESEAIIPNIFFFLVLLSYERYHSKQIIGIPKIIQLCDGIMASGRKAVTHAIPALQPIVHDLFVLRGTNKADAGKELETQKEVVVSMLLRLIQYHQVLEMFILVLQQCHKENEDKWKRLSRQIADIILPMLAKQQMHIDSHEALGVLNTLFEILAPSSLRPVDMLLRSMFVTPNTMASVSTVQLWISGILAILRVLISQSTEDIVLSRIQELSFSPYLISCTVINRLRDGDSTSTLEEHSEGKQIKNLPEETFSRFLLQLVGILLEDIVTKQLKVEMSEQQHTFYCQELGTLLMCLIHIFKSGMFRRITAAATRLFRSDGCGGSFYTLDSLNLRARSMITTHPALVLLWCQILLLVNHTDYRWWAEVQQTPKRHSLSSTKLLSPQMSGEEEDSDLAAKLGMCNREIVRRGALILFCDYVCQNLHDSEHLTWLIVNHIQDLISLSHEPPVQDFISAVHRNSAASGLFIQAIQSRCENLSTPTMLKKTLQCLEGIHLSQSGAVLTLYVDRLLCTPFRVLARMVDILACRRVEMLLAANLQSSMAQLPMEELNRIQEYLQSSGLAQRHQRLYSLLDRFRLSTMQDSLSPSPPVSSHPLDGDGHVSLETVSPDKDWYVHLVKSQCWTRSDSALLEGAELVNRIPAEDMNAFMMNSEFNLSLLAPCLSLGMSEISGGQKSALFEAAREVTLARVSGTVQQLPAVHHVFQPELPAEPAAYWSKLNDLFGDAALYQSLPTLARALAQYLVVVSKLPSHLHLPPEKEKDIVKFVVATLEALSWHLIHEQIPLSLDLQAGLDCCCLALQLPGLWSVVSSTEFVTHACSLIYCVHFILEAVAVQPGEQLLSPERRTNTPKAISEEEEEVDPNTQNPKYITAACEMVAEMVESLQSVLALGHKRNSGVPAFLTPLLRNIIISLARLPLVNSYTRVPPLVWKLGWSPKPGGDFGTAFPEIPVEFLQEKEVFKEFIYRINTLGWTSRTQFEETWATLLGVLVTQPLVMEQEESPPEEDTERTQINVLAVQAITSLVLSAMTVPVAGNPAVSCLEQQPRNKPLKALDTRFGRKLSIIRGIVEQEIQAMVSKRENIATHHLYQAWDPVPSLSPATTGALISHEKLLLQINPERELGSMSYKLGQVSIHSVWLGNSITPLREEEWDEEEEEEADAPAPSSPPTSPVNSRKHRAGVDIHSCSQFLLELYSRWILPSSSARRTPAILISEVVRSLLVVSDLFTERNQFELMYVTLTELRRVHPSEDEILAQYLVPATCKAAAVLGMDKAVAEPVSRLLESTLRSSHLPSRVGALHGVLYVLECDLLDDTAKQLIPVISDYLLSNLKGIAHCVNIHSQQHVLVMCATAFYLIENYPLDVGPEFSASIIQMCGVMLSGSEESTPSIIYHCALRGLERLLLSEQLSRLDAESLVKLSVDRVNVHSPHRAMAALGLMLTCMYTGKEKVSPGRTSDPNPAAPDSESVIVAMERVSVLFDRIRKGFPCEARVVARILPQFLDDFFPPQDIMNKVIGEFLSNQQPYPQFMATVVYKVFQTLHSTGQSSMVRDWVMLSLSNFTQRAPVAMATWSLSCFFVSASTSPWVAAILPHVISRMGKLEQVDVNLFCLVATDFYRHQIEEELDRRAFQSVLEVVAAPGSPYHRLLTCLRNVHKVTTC
ATP-dependent translocase ABCB1 (Homo sapiens), sequence (P08183 whole entry, looked up): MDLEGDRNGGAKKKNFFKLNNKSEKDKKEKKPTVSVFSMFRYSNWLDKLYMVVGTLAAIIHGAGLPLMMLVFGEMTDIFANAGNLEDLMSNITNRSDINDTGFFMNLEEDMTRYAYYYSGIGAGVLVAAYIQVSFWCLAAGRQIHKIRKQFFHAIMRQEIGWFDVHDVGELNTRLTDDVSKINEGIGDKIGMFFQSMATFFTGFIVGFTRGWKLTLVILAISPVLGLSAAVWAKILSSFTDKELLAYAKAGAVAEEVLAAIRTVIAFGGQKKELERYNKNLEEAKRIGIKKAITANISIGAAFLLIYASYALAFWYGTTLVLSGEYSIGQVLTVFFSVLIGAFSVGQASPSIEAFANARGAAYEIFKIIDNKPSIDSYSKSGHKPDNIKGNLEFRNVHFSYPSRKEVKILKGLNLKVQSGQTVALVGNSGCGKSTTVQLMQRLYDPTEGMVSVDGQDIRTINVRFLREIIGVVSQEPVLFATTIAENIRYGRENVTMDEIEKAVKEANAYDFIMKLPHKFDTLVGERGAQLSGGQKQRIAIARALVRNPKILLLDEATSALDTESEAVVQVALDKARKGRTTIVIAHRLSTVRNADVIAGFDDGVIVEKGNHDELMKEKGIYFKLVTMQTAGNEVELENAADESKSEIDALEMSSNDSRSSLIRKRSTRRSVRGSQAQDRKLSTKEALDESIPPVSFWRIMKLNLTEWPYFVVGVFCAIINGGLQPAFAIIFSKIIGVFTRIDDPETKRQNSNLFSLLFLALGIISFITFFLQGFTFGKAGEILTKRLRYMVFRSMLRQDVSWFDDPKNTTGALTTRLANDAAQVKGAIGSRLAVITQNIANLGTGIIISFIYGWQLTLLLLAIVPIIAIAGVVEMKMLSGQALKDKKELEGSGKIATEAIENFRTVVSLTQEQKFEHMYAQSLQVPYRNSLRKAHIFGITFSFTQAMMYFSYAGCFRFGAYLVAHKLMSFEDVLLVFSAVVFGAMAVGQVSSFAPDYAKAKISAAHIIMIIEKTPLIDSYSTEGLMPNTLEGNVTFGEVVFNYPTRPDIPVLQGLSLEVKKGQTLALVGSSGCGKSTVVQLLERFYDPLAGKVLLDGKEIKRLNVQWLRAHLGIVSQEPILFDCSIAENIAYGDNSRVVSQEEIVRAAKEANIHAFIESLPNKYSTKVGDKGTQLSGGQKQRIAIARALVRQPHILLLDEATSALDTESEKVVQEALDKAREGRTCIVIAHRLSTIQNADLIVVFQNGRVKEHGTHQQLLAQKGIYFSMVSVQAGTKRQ

As to `CC(=O)Nc1ccc(S(=O)(=O)Nc2ccc([N+](=O)[O-])cc2)cc1`, the inhibition in test [1] was determined as 15.7%. The score in test [2] amounted to 1.4. The same molecule displayed a rescue above control in test [3] of -10.3. Also, the cytochrome c release ratio in test [4] turned out to be 1.02. The inhibition of aggregation in test [5] came to 15.7%.
For the molecule `NS(=O)(=O)c1cc2c(cc1Cl)NC(CSCc1ccccc1)=NS2(=O)=O`, the fluorescence slope change in test [6] was 78.4% (active). Moreover, in test [1], the inhibition turned out to be 25.2%. This molecule also displayed a score in [2] of 1.43. Further, the protection in [7] is 57% (active). Besides, the rescue above control in test [3] is -12.2. The cytochrome c release ratio in [4] was determined as 1.07. Also, the inhibition of aggregation in test [5] came out at 47.9%.
On to `CC(=O)OC/C=C(C)/C=C/C=C(C)/C=C/C1=C(C)CCCC1(C)C`, for which the inhibition in test [1] was -4.49%. The score in test [2] was 1.02. The same molecule showed a rescue above control in test [3] of 0.33. The cytochrome c release ratio in [4] amounted to 1.12. The inhibition of aggregation in [5] stood at 85.2%.
For `CCN1CCCC(OC(=O)C(c2ccccc2)c2ccccc2)C1` (centres undefined), in that order: 7.55%, 1.33, -11.5, 1.06 and 23.6%.
Consider `Oc1c(Cl)cc(Cl)c(Cl)c1Cc1c(O)c(Cl)cc(Cl)c1Cl`, for which, in [8], the EC50 was 300 nM (active). Besides, the inhibition in test [1] was 5.38%. Moreover, the score in test [2] was -1.67. The rescue above control in test [3] is -6.64. The cytochrome c release ratio in test [4] amounted to 0.45. In test [5], the inhibition of aggregation stood at 91.6%.
Turning to `Cn1c([N+](=O)[O-])cnc1COC(N)=O`, the inhibition in [1] was -0.12%. Further, in test [2], the score was found to be 1.29. The same molecule showed a rescue above control in [3] of 8.28. For the same molecule, the cytochrome c release ratio in test [4] came out at 0.98. Besides, in test [5], the inhibition of aggregation stood at 44.8%.
The matching figures for `CC(=O)Oc1ccc(C(c2ccc(OC(C)=O)cc2)c2ccccn2)cc1`: 10.5%, 1.05, 5.96, 1.37 and 74.4%.
Regarding `COc1cc(NS(=O)(=O)c2ccc(N)cc2)ncn1`, in [1], the inhibition was -4.01%. Moreover, in [2], the score turned out to be 1.09. In test [3], this molecule yielded a rescue above control of 33.1. Moreover, in test [4], the cytochrome c release ratio stood at 0.96. Moreover, the inhibition of aggregation in test [5] came to 88.9%.
On to `CO[C@@]1(NC(=O)C(C(=O)O)c2ccc(O)cc2)C(=O)N2C(C(=O)O)=C(CSc3nnnn3C)CO[C@@H]21` (some centres undefined), for which the fluorescence slope change in test [6] is 63.7% (active). The inhibition in test [1] stood at 10.7%. For the same molecule, in test [9], the pEC50 is 5.70 and the inhibition is 91.1% (active). The score in [2] is 1.04. Moreover, the rescue above control in [3] stood at 12.8. The cytochrome c release ratio in [4] came out at 0.83. In addition, the inhibition of aggregation in test [5] stood at 72.2%.
For the molecule `C[N+]1(CCCCC[N+]2(C)CCCC2)CCCC1`, the inhibition in test [1] is -38.1%. The score in test [2] was 1.14. In test [3], this molecule returned a rescue above control of 1.54. Further, in [4], the cytochrome c release ratio was determined as 0.89. In addition, the inhibition of aggregation in test [5] came out at 49%.
Take `O=C1c2c(O)cccc2Cc2cccc(O)c21`: the inhibition in test [1] was 18.6%. Also, the aggregation ratio in [10] amounted to 0.75. This molecule also yielded a score in test [2] of 1.5. The molecule also had a rescue above control in test [3] of 0.38. In [4], the cytochrome c release ratio came to 0.41. Besides, the inhibition of aggregation in test [5] was determined as 37.9%.
Turning to `C=Cc1c(C)c2cc3[nH]c(cc4nc(cc5nc(cc1[nH]2)C(C)=C5CCC(=O)O)C(CCC(=O)O)=C4C)c(C)c3C=C`, in test [1], the inhibition is 39.5%. The aggregation ratio in test [10] worked out at 0.595. In test [9], the pEC50 was 3.97 and the inhibition was 59% (active). Besides, the score in test [2] stood at 0.75. The cytochrome c release ratio in test [4] worked out at 1.37. In addition, the inhibition of aggregation in test [5] was found to be 77.5%.
With `CC(C)(C)CC(C)(C)c1ccc(O)c(Cc2ccc(Cl)cc2Cl)c1`, the inhibition in [1] came out at 42%. Also, in [2], the score is -0.61. Moreover, in [3], the rescue above control was -2.34. Further, the cytochrome c release ratio in [4] turned out to be 0.8. For the same molecule, the inhibition of aggregation in [5] is 71.9%.
As to `O=c1cc[nH]c(=S)[nH]1`, the inhibition in test [1] was 2.52%. Moreover, the score in [2] is 1.24. Besides, in test [3], the rescue above control came out at 1.48. Moreover, in test [4], the cytochrome c release ratio was 1.09. The inhibition of aggregation in test [5] came out at 41.5%.
`CC(C)NCC(O)c1ccc2ccccc2c1` (centres undefined): in [1], the inhibition turned out to be 0.74%. The molecule also had a score in test [2] of 1.15. The rescue above control in test [3] was -8.05. Moreover, the cytochrome c release ratio in test [4] amounted to 0.68. Further, the inhibition of aggregation in [5] amounted to 88%.
`CO[C@@H]1[C@@H](OC(N)=O)[C@@H](O)[C@H](Oc2ccc3c(O)c(NC(=O)c4ccc(O)c(CC=C(C)C)c4)c(=O)oc3c2C)OC1(C)C`: the inhibition in [1] was -0.61%. Also, the score in test [2] came to 1.59. In [3], this molecule registered a rescue above control of -8.05. In addition, the cytochrome c release ratio in [4] amounted to 0.96. For the same molecule, in test [5], the inhibition of aggregation is -73.2%.
As for `O=C(O)c1ccccc1OP(=O)(O)O`, in test [1], the inhibition was 6.6%. In addition, the score in test [2] is 0.8. In test [3], this molecule registered a rescue above control of -8.86. Moreover, the cytochrome c release ratio in test [4] was determined as 1.13. For the same molecule, the inhibition of aggregation in test [5] was determined as 61%.
